Holding throughout (settings): mRNA level, 48 h; actives raise or lower the signal
Read-out in assay [1]: JUN Transcription Factor, JUN (gene 3725)
The assay can be described thus: LTEA_HepaRG_JUN: Life Technologies and Expression Analysis (LTEA) Assay for JUN Transcription Factor using HepaRG (AID 2283513). Put shortly: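 Read-out is JUN transcript level by TaqMan qRT-PCR, normalized to ACTB, GAPDH and POLR2A, after 48 h chemical treatment of HepaRG cells. Concentration-response spanned eight half-log points up to 100 uM in 0.5% DMSO.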

Read-out in assay [2]: Lipase C (LIPC), LIPC (gene 3990)
The assay can be described thus: LTEA_HepaRG_LIPC: Life Technologies and Expression Analysis (LTEA) Assay for Lipase C (LIPC) using HepaRG (AID 2283514). A digest of the protocol: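 HepaRG, 48 h exposure, 8-pt half-log series from 100 uM in 0.5% DMSO, duplicates. Readout: LIPC mRNA by Fluidigm qRT-PCR, housekeeping-normalized (ACTB/GAPDH/POLR2A). Gain or loss fitted bidirectionally against DMSO baseline.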

Read-out in assay [3]: Lipoprotein lipase (LPL), LPL (gene 4023)
Kind of assay: LTEA_HepaRG_LPL: Life Technologies and Expression Analysis (LTEA) Assay for Lipoprotein lipase (LPL) using HepaRG (AID 2283515). A digest of the protocol: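 HepaRG, 48 h exposure, 8-pt half-log dilutions from 100 uM, 0.5% DMSO vehicle, duplicates; qRT-PCR (Fluidigm array) of LPL mRNA vs housekeeping genes; bidirectional curve fit relative to DMSO baseline.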

Read-out in assay [4]: MicroRNA 122 (MIR122), gene 406906
The assay can be described thus: LTEA_HepaRG_MIR122: Life Technologies and Expression Analysis (LTEA) Assay for MicroRNA 122 (MIR122) using HepaRG (AID 2283516). Note: the transcript read is the microRNA miR-122. Put shortly: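 Human liver HepaRG cultures receive test chemicals for 48 h at eight half-log concentrations from 100 uM. Expression is quantified by qRT-PCR with ACTB/GAPDH/POLR2A normalization and fitted bidirectionally against 0.5% DMSO.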

Read-out in another assay: MYC, MYC (gene 4609)
Kind of assay: LTEA_HepaRG_MYC: Life Technologies and Expression Analysis (LTEA) Assay for MYC using HepaRG (AID 2283518). A digest of the protocol: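 Expression changes were scored by TaqMan qRT-PCR with ACTB, GAPDH and POLR2A normalization. Cultures in serum-free induction medium received duplicate 8-point concentration series, highest 100 uM, for 48 h; DMSO (0.5%) served as baseline.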

Read-out in assay [5]: matrix metalloproteinase-3 (MMP3), MMP3 (gene 4314)
The assay can be described thus: LTEA_HepaRG_MMP3: Life Technologies and Expression Analysis (LTEA) Assay for matrix metalloproteinase-3 (MMP3) using HepaRG (AID 2283519). Put shortly:
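qRT-PCR read-out of MMP3 mRNA (normalised to three housekeeping genes) in HepaRG liver cells after 48 h chemical exposure; 8-point half-log series, top 100 uM, 0.5% DMSO vehicle. Bidirectional curve fitting against DMSO baseline.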

Read-out in assay [6]: Paternally Expressed 10 (PEG10), PEG10 (gene 23089)
Kind of assay: LTEA_HepaRG_PEG10: Life Technologies and Expression Analysis (LTEA) Assay for Paternally Expressed 10 (PEG10) using HepaRG (AID 2283520).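 For AC50: differentiated HepaRG human liver cells in serum-free induction medium with 0.5% DMSO; PEG10 transcript by qRT-PCR normalised to ACTB GAPDH and POLR2A.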 Put shortly: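 Human HepaRG cultures are dosed for 48 h across an eight-point half-log series starting at 100 uM, with 0.5% DMSO as vehicle and baseline. Gain or loss of PEG10 transcript is measured by qRT-PCR and fitted in both directions.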

Read-out in assay [7]: Nuclear factor NF-kappa-B p105 subunit (Homo sapiens) (UniProt P19838)
Kind of assay: LTEA_HepaRG_NFKB1: Life Technologies and Expression Analysis (LTEA) Assay for Nuclear Factor Kappa B Subunit 1 (NFKB1) using HepaRG (AID 2283521).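 Note: differentiated human HepaRG liver cells in serum-free induction medium.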 Put shortly:
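NFKB1 transcript was measured by TaqMan qRT-PCR on Fluidigm arrays, normalised to three housekeeping genes and fitted in both directions against 0.5% DMSO. HepaRG cells were dosed in duplicate for 48 h in serum-free induction medium, eight half-log steps from 100 uM.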

Read-out in assay [8]: Protein phosphatase 2A (PPP2R4), PTPA (gene 5524)
The assay can be described thus: LTEA_HepaRG_PPP2R4: Life Technologies and Expression Analysis (LTEA) Assay for Protein phosphatase 2A (PPP2R4) using HepaRG (AID 2283522). A digest of the protocol: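 Cells were plated, cultured 48 h, switched to serum-free induction medium, then dosed for 48 h (8 points, max 100 uM, 0.5% DMSO). RNA was isolated and PPP2R4 expression measured by TaqMan qRT-PCR.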

Read-out in assay [9]: solute carrier (SLC22A1), SLC22A1 (gene 6580)
Kind of assay: LTEA_HepaRG_SLC22A1: Life Technologies and Expression Analysis (LTEA) Assay for solute carrier (SLC22A1) using HepaRG (AID 2283524). Put shortly: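 qRT-PCR readout (TaqMan, Fluidigm arrays) of SLC22A1 transcript, normalized to three housekeeping genes; bidirectional curve fit relative to 0.5% DMSO vehicle. Differentiated human HepaRG cells, 48 h chemical exposure, top concentration 100 uM, half-log steps, eight points.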

Read-out in assay [10]: Pyruvate Dehydrogenase Kinase 4 (PDK4), PDK4 (gene 5166)
Kind of assay: LTEA_HepaRG_PDK4: Life Technologies and Expression Analysis (LTEA) Assay for Pyruvate Dehydrogenase Kinase 4 (PDK4) using HepaRG (AID 2283525). A digest of the protocol:
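HepaRG (human liver line), 48 h chemical exposure, 8-pt half-log CRC top 100 uM, 0.5% DMSO vehicle, duplicates. Readout: TaqMan qRT-PCR of PDK4 mRNA, housekeeping-normalized; gain/loss fit relative to DMSO baseline.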

Read-out in assay [11]: NAD(P)H dehydrogenase [quinone] 1 (NQO1), NQO1 (gene 1728)
Kind of assay: LTEA_HepaRG_NQO1: Life Technologies and Expression Analysis (LTEA) Assay for NAD(P)H dehydrogenase [quinone] 1 (NQO1) using HepaRG (AID 2283526). Put shortly: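 Transcript induction or suppression is quantified by qRT-PCR in human HepaRG liver cells dosed for 48 hours. Eight half-log concentrations topping at 100 uM are used, with 0.5% DMSO as vehicle and baseline.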

Read-out in assay [12]: Nuclear factor erythroid 2-related factor 2 (Homo sapiens) (UniProt Q16236)
The assay can be described thus: LTEA_HepaRG_NFE2L2: Life Technologies and Expression Analysis (LTEA) Assay for Nuclear factor erythroid 2-related factor 2 (NFE2L2) Transcription Factor using HepaRG (AID 2283527). A digest of the protocol: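 HepaRG, 48 h dosing, 8-pt half-log series from 100 uM in 0.5% DMSO, duplicates. Read-out: NFE2L2 mRNA by qRT-PCR (ACTB/GAPDH/POLR2A normalization). Bidirectional curve fit vs DMSO baseline.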

Read-out in assay [13]: succinate dehydrogenase complex iron sulfur subunit B (SDHB), SDHB (gene 6390)
The assay can be described thus: LTEA_HepaRG_SDHB: Life Technologies and Expression Analysis (LTEA) Assay for succinate dehydrogenase complex iron sulfur subunit B (SDHB) using HepaRG (AID 2283528). A digest of the protocol:
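SDHB transcript level read by TaqMan qRT-PCR, housekeeping-normalised (ACTB, GAPDH, POLR2A), after 48 h chemical treatment of plated HepaRG cells; eight concentrations top 100 uM, half-log steps, 0.5% DMSO, duplicates; fitted both directions against DMSO.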

Read-out in assay [14]: Signal transducer and activator of transcription 3 (Homo sapiens) (UniProt P40763)
The assay can be described thus: LTEA_HepaRG_STAT3: Life Technologies and Expression Analysis (LTEA) Assay for Signal transducer and activator of transcription (STAT3) using HepaRG (AID 2283529). A digest of the protocol: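 HepaRG, 48 h exposure, 8-pt half-log series (top 100 uM), 0.5% DMSO vehicle, duplicates. Readout: STAT3 transcript by Fluidigm qRT-PCR, housekeeping-normalized; bidirectional fit vs DMSO baseline.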

Read-out in assay [15]: solute carrier (SLCO1B1), SLCO1B1 (gene 10599)
The assay can be described thus: LTEA_HepaRG_SLCO1B1: Life Technologies and Expression Analysis (LTEA) Assay for solute carrier (SLCO1B1) using HepaRG (AID 2283530). Put shortly: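 Human HepaRG cultures treated for 48 h with an eight-concentration half-log series topping at 100 uM; SLCO1B1 measured by qRT-PCR and fitted bidirectionally relative to DMSO.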

Read-out in assay [16]: sulfotransferase 2A1 (SULT2A1), SULT2A1 (gene 6822)
The assay can be described thus: LTEA_HepaRG_SULT2A1: Life Technologies and Expression Analysis (LTEA) Assay for sulfotransferase 2A1 (SULT2A1) using HepaRG (AID 2283531). A digest of the protocol: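 Gene-expression endpoint in a human liver cell line: SULT2A1 mRNA change after 48 h chemical treatment, curves fitted in both directions relative to 0.5% DMSO vehicle. Concentrations spanned eight half-log steps from 100 uM.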

Read-out in assay [17]: Transforming Growth Factor (TGFA), TGFA (gene 7039)
The assay can be described thus: LTEA_HepaRG_TGFA: Life Technologies and Expression Analysis (LTEA) Assay for Transforming Growth Factor (TGFA) using HepaRG (AID 2283532). A digest of the protocol:
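qRT-PCR read-out of TGFA transcript, normalized to three housekeeping genes, fitted bidirectionally against 0.5% DMSO baseline. Human HepaRG cultures received chemicals for 48 h at eight half-log concentrations, top 100 uM.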

Read-out in assay [18]: matrix metalloproteinase-10 (MMP10), MMP10 (gene 4319)
Kind of assay: LTEA_HepaRG_MMP10: Life Technologies and Expression Analysis (LTEA) Assay for matrix metalloproteinase-10 (MMP10) using HepaRG (AID 2283517). Put shortly: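 Transcript levels come from Fluidigm qRT-PCR normalized to three housekeeping genes, with curves fitted bidirectionally against 0.5% DMSO. Human HepaRG cells were dosed for 48 hours at concentrations up to 100 uM.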

Read-out in assay [19]: Phosphatase and tensin (PTEN), PTEN (gene 5728)
The assay can be described thus: LTEA_HepaRG_PTEN: Life Technologies and Expression Analysis (LTEA) Assay for Phosphatase and tensin (PTEN) using HepaRG (AID 2283523). A digest of the protocol:
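HepaRG, 48 h exposure, 8-pt half-log series from 100 uM top, 0.5% DMSO vehicle, duplicates. Readout: Fluidigm qRT-PCR of PTEN transcript; housekeeping normalization (ACTB, GAPDH, POLR2A). Gain or loss fitted relative to DMSO baseline.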

SMILES strings stand for the structures. Active and inactive are the calls of the source. Rule for the calls: active = hit-call score of the fitted dose curve at least 0.9, where 1 is the maximum; inactive = score below 0.9.

Chain of Nuclear factor erythroid 2-related factor 2 (Homo sapiens) (Q16236 whole entry, looked up): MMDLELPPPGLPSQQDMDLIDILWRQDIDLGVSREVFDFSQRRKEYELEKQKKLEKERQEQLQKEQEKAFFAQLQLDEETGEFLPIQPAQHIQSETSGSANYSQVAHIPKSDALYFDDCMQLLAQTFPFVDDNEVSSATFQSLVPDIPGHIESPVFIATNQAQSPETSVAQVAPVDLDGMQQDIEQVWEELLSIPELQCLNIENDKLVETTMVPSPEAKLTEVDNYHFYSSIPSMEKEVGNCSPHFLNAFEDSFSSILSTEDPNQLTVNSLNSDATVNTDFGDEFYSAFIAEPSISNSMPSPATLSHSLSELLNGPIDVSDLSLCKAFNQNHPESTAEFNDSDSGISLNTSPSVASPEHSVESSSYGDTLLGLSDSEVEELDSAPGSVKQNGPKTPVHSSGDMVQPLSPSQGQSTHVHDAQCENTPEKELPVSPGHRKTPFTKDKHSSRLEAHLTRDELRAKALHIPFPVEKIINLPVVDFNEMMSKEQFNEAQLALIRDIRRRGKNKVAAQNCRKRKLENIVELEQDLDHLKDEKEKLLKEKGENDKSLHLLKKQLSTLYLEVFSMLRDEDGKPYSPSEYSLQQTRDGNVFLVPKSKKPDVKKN
Chain of Nuclear factor NF-kappa-B p105 subunit (Homo sapiens) (P19838 whole entry, looked up): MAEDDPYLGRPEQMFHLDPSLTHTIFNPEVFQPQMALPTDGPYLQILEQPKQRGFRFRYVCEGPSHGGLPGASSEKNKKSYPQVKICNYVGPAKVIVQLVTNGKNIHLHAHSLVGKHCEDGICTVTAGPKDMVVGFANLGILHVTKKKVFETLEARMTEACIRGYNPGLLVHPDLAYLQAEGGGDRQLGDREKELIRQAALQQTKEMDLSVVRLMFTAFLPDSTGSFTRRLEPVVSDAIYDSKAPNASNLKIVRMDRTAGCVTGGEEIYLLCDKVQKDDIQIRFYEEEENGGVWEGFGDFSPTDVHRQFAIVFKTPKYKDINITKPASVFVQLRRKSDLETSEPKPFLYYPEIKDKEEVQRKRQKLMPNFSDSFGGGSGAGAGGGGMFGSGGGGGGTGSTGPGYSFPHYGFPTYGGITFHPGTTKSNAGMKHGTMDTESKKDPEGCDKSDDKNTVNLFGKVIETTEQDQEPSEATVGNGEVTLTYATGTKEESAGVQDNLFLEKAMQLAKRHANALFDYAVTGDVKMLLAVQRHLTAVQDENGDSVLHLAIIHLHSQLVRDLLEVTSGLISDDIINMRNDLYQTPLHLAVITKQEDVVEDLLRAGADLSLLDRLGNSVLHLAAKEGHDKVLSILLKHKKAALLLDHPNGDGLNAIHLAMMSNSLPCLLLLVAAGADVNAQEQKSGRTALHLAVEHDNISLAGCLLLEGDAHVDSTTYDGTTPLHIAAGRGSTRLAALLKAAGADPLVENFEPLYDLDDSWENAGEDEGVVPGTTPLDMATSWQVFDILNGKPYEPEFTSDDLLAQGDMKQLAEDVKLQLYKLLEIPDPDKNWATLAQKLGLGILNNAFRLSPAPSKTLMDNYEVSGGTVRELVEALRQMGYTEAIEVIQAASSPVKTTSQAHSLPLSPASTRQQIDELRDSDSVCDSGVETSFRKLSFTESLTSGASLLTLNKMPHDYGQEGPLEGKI
Chain of Signal transducer and activator of transcription 3 (Homo sapiens) (P40763 whole entry, looked up): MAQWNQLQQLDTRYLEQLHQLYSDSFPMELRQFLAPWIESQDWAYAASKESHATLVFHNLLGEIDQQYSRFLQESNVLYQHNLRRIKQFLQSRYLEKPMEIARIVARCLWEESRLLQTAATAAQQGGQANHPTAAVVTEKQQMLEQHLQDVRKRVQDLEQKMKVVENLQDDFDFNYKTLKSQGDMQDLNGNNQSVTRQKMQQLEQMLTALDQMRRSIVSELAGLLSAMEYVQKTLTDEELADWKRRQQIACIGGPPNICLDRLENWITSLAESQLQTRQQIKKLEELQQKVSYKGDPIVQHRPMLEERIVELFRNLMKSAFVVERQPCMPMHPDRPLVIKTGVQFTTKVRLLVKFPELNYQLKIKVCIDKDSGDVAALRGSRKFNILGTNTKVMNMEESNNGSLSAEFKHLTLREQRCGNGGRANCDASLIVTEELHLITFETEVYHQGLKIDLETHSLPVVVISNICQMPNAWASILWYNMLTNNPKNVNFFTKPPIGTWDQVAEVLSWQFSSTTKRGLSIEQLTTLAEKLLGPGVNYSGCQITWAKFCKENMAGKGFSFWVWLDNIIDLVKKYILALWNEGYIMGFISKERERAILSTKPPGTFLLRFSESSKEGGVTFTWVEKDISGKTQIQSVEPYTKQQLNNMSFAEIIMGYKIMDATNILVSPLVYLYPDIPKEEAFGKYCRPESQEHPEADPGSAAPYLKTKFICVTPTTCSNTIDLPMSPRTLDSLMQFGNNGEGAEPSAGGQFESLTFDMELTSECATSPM

Regarding `COC(=O)c1ccccc1N`, the outcome in assay [1] was “inactive”; in assay [2], “inactive”; in assay [3] it was “inactive”; in assay [4] it was “inactive”; with MYC, MYC (gene 4609) it was “inactive”; in [5] it was “inactive”. Further, the outcome in assay [6], in assay [7], in assay [8], in assay [9], in assay [10] and in assay [11] was inactive. The result in assay [12], in assay [13], in assay [14], in assay [15], in assay [16] and in [17] was inactive.
For `CCCCCCCCn1sccc1=O`, the outcome is “inactive” in assay [1]; “inactive” with MYC, MYC (gene 4609); “inactive” in assay [5]; “inactive” in assay [7]; “inactive” in assay [8]; “inactive” in assay [19]. The result in [11], in assay [12], in assay [13], in [14], in assay [16] and in assay [17] was inactive. In addition, the concentration at half-maximal activity (AC50) was 80.9 µM (active) in assay [2]; 82.3 µM (active) in assay [4]; 76.6 µM (active) in [18]; 52 µM (active) in assay [6]; 34.4 µM (active) in assay [10].
`C1=Cc2cccc3cccc1c23`: the outcome in assay [1] is “inactive”; in assay [2], “inactive”; in assay [3], “inactive”; in assay [4], “inactive”; in the assay with MYC, MYC (gene 4609) it was “inactive”; in assay [5] it was “inactive”. Also, the compound was called inactive in assay [6], in assay [7], in assay [8], in assay [10], in [11] and in assay [12]. In addition, the result in assay [13], in [14], in assay [16] and in [17] was inactive.
Take `c1ccc(N=Nc2ccccc2)cc1`: the outcome in [1] is “inactive”; in assay [2] it was “inactive”; in assay [4] it was “inactive”; in assay [18], “inactive”; with MYC, MYC (gene 4609), “inactive”; in assay [5] it was “inactive”. Also, the outcome in [6], in assay [7], in [8], in assay [19], in [9] and in [10] was inactive. Besides, the compound was called inactive in [11], in assay [12], in [13], in assay [16] and in assay [17].

Usually AC50 stands for the midpoint of the concentration-response curve, whichever way the signal moves.
